# Only some compounds are listed: those with a hit (about 2.1% of all), similar ones and a draw of the others.
# aSyn UTR inh: MLPCN primary screen, SNCA 5' untranslated region | inhibition, % (tested at 7.5 µM) | alpha-synuclein 5'UTR reporter, inhibitor activity | AID 1813, 2009 | actives 0.82% (n = 300,000); in the data active means inhibition above about 60%;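 further: H4 neuroglioblastoma cells stably carrying SNCA 5'UTR luciferase fusion; 0% = DMSO wells and 100% = positive control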
# Ba/F3 V617F tox: reduced viability of JAK2V617F-dependent Ba/F3 cells, primary screen, JAK2V617F inhibitor project, cell-based, Ba/F3 EpoR-JAK2V617F, luminescence; ATP luminescence; inhibition, % at 5.6 µM; actives 1.1% (n = 220,000); AID 1446, 2008;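 active means inhibition above the campaign mean plus 3 SD over all tested compounds, cut at about 24% in these data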;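 further: cytokine-independent growth of Ba/F3 cells driven by EpoR plus mutant JAK2; 0% = DMSO-treated cells and 100% = JAK inhibitor I control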
# BaF3 parental: parental Ba/F3 cell viability inhibition, counter-screen for JAK2V617F inhibitor project, murine pro-B, CellTiter-Glo luminescence; CellTiter-Glo ATP luminescence; inhibition, % at 5.6 µM; actives 1.1% (n = 220,000);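 active means inhibition above a per-campaign cutoff, the mean inhibition of all tested compounds plus 3 SD, cut at about 27% in these data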;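 further: 0% = DMSO wells and 100% = JAK Inhibitor I control wells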
# APP 5UTR inh: inhibitors of APP translation via 5'UTR reporter, primary screen, APP 5'UTR luciferase, SH-SY5Y cells | actives 0.82% (n = 190,000) | inhibition, % at 2 µM | SH-SY5Y APP 5'UTR-luciferase reporter, luminescence | AID 1285, 2008;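 active means inhibition above a set limit, derived from the sample mean plus 3 SD, cut at about 45% in these data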
# KLF5 inh: KLF5 expression inhibitors, primary screen, DLD-1 cells, luminescence. inhibition, % at 5 µM. DLD-1 KLF5 promoter-luciferase reporter. AID 1700, 2009. actives 0.23% (n = 290,000);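 active means inhibition above a per-plate limit of that plate's mean compound inhibition plus 3 SD, cut at about 60% in these data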;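 further: 0% = DMSO wells and 100% = LY294002 at 200 µM; higher means less KLF5 promoter-driven luciferase light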
# IEC-6 tox: cytotoxicity in IEC-6 intestinal epithelial cells, primary screen, cytotoxicity control for KLF5 inhibitor project, cell-based, luminescence. inhibition, % at 5 µM. actives 0.78% (n = 290,000). IEC-6 cytotoxicity, luminescence viability; in the data active means inhibition above about 22%;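 further: 0% = plate median of test compound wells and 100% = cytotoxic reference compound wells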
# * marks the source's active call; other numbers are inactive results; . = no result shown.
SMILES,aSyn UTR inh,Ba/F3 V617F tox,BaF3 parental,APP 5UTR inh,KLF5 inh,IEC-6 tox
N#Cc1cc2cc3c(cc2nc1SCC(=O)N1CCOCC1)OCCO3,109.6*,.,.,.,-60.8,4.9
COc1ccc(-n2c(C)cc(C(=O)CCl)c2C)cc1,65.4*,3.0,0.4,43.7,-53.2,-2.1
Nc1ccc(C(=O)N/N=C/c2cn(Cc3ccccc3F)c3ccccc23)cc1,72.4*,.,.,.,-20.7,11.6
O=c1c2ccccc2nc(/C=C/c2ccc([N+](=O)[O-])o2)n1CCCO,-6.4,101.2*,101.6*,22.9,18.5,7.3
CC(C)CN(C(=O)C(C)N1C(=O)c2ccccc2C1=O)c1c(N)n(Cc2ccccc2)c(=O)[nH]c1=O (centres undefined),-0.5,.,.,.,.,.
CCCCCc1ccc(OCCCC[n+]2ccc(C)cc2)c(CCCCC)c1,.,102.0*,102.8*,-15.2,12.7,18.8
CC(=O)Nc1ccc(Nc2nc(-c3cc4ccccc4oc3=O)cs2)cc1,-449.4,.,.,.,-170.1,4.3
CCCCn1c(N)c(N(CC(C)C)C(=O)c2ccc(N3C(=O)CCC3=O)cc2)c(=O)[nH]c1=O,9.7,.,.,.,.,.
O=C(Oc1ccccc1C(=O)Nc1ccccc1)c1ccccc1Br,12.2,-0.3,5.3,58.5*,-49.4,7.5
COc1cc(NC(=O)c2ccccn2)cc(OC)c1OC,-8.4,0.5,-0.5,2.6,2.4,3.5
CCN1/C(=C/C=C/c2oc3ccc4ccccc4c3[n+]2CC)Oc2ccc3ccccc3c21,92.5*,100.9*,68.3*,54.0*,-16.5,0.7
O=C(N1CCCCC1)N1CCN(C(=O)N(c2ccccc2)c2ccccc2)CC1,1.3,1.1,8.3,6.2,-28.0,3.0
Cc1cc(C(=O)NC2CCCCCCC2)ccc1[N+](=O)[O-],-141.0,.,.,.,.,.
COc1cc(C(=O)O/N=C2\C=CC(=O)C(C)=C2)cc(OC)c1OC,-31.7,49.4*,32.0*,-0.4,-17.3,-1.9
CC1CCCCN1S(=O)(=O)c1ccc(C(=O)N(CCCN(C)C)c2nc3ccc(Br)cc3s2)cc1 (centres undefined),67.0*,.,.,.,-29.2,8.1
O=[N+]([O-])c1cc(Oc2cccnc2)cc([N+](=O)[O-])c1,13.4,-3.6,-2.9,10.6,-18.3,-10.4
O=C(/C=C/c1cccs1)Nc1ccc(Br)cn1,-49.6,73.6*,71.3*,92.3*,22.9,80.9*
COc1ccccc1C(C#N)c1cccc(Cl)n1 (centres undefined),-7.3,.,.,.,-53.6,-1.5
COCCNC(=O)c1cc(-c2ccccn2)nc2ccc(S(=O)(=O)N3CCC(C)CC3)cc12,4.9,.,.,.,-19.6,0.9
CCS(=O)(=O)CCSc1nc2ccccc2s1,-7.0,1.4,2.6,2.2,5.5,4.9
COc1cc(S(=O)(=O)Nc2cccnc2)ccc1Cl,-2.1,.,.,.,-15.4,1.4
CCNC(=O)N1c2ccc(OCC)cc2C(C)=CC1(C)C,-19.0,-0.4,3.4,2.3,3.5,1.4
Cc1cccc(C(=O)NCC(=O)OCC(=O)N(C)CC(=O)Nc2ccc(F)cc2)c1,-2.1,.,.,.,.,.
COc1ccc(-c2cn(-c3ccc(SC(F)F)cc3)c3[n+]2CCC3)cc1OC,0.7,-3.5,2.8,7.7,-20.8,-2.7
COc1cccc(C(=O)Nc2ccc3[nH]c(=O)[nH]c3c2)c1OC,67.8*,.,.,.,-13.5,3.8
SMILES,aSyn UTR inh,Ba/F3 V617F tox,BaF3 parental,APP 5UTR inh,KLF5 inh,IEC-6 tox
O=C(NCCc1ccccc1C(F)(F)F)C1CCC(=O)N(C2CC2)C1 (centres undefined),15.0,.,.,.,-19.1,2.2
CC(=O)Nc1sc(C)c(C)c1C(=O)OCC(=O)N(CC(C)C)c1c(N)n(Cc2ccccc2)c(=O)[nH]c1=O,77.3*,.,.,.,.,.
COc1ccc(-c2ncncc2-c2csc(C)n2)c(O)c1,-2.1,-1.8,31.7*,-0.2,-11.5,-2.0
COc1ccc(-n2cc(CN3CCCC3)c(-c3cccc(F)c3)n2)cc1,-24.8,-1.6,1.0,-4.7,-20.9,7.9
COc1cccc(NC(=O)Nc2ccc(C(C)(C)C)cc2)c1,-0.6,-0.2,2.0,-119.6,-114.3,9.9
CCC(=NCCc1c(C)[nH]c2ccc(C)cc12)C1=C(O)CC(c2ccccc2)CC1=O (centres undefined),104.0*,-1.8,5.6,94.9*,-30.6,-2.0

# Bioassay records (PubChem)
